Source: PubChem BioAssay (NCI)
Values joined by “and” are separate entries in the source; they are usually repeats but may differ in a detail not shown here. Identical values can stand only once. This is part of a sample that, as a whole, favours compounds with a hit. Of some 83,000 tested, about 20% had one in any assay.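 Assay: single dose, 48 h. Readout: percent growth (0 = no net growth; negative = cell death). Active: <10.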

Key:
Assay in all cases: NCI-60 one-dose screen, 48 h (100 = growth as untreated, 0 = no growth, -100 = all killed)
Details in all cases: 10 µM unless noted
HCT-15 colon = test system: HCT-15 colon
HT29 colon = test system: HT29 colon
SNB-75 CNS = test system: SNB-75 CNS
SNB-19 CNS = test system: SNB-19 CNS
U251 CNS = test system: U251 CNS
PC-3 prostate = test system: PC-3 prostate
SK-MEL-5 melanoma = test system: SK-MEL-5 melanoma
UACC-62 melanoma = test system: UACC-62 melanoma
LOX IMVI melanoma = test system: LOX IMVI melanoma
SK-MEL-28 melanoma = test system: SK-MEL-28 melanoma
SK-MEL-2 melanoma = test system: SK-MEL-2 melanoma
EKVX NSCLC = test system: EKVX NSCLC
SN12C renal = test system: SN12C renal
UO-31 renal = test system: UO-31 renal
TK-10 renal = test system: TK-10 renal
ACHN renal = test system: ACHN renal
CAKI-1 renal = test system: CAKI-1 renal
A498 renal = test system: A498 renal
CCRF-CEM leukemia = test system: CCRF-CEM leukemia
MOLT-4 leukemia = test system: MOLT-4 leukemia

Measured: growth

CCc1ccccc1-n1[nH]c(C)c(C=N)c1=O
inactive: HCT-15 colon 98.3% | HT29 colon 114% | SNB-75 CNS 101% | SNB-19 CNS 104% | U251 CNS 109% | PC-3 prostate 94.7% | SK-MEL-5 melanoma 104% | UACC-62 melanoma 101% | LOX IMVI melanoma 99.1% | SK-MEL-28 melanoma 110% | SK-MEL-2 melanoma 106% | EKVX NSCLC 104% | SN12C renal 106% | UO-31 renal 90% | TK-10 renal 103% | ACHN renal 105% | CAKI-1 renal 97.3% | A498 renal 112% | CCRF-CEM leukemia 102% | MOLT-4 leukemia 117%

CN(C)C(=N)N=C(N)N
inactive: HCT-15 colon 83.1% and 121% | HT29 colon 98.6% and 113% | SNB-75 CNS 101% and 114% | SNB-19 CNS 106% and 108% | U251 CNS 81.1% and 118% | PC-3 prostate 104% | SK-MEL-5 melanoma 103% and 131% | UACC-62 melanoma 99.7% and 120% | LOX IMVI melanoma 87% and 110% | SK-MEL-28 melanoma 116% and 106% | SK-MEL-2 melanoma 106% and 25.1% | EKVX NSCLC 113% | SN12C renal 95.3% and 127% | UO-31 renal 91.5% and 106% | TK-10 renal 119% and 149% | ACHN renal 92.8% and 115% | CAKI-1 renal 115% | A498 renal 128% and 106% | CCRF-CEM leukemia 79.9% | MOLT-4 leukemia 95.6% and 131%

CN(C)C(=S)N(C)C
inactive: HCT-15 colon 102% | HT29 colon 95.6% | SNB-75 CNS 86.3% | SNB-19 CNS 110% | U251 CNS 105% | PC-3 prostate 92.9% | SK-MEL-5 melanoma 108% | UACC-62 melanoma 108% | LOX IMVI melanoma 98.4% | SK-MEL-28 melanoma 118% | SK-MEL-2 melanoma 104% | EKVX NSCLC 127% | SN12C renal 104% | UO-31 renal 98.4% | TK-10 renal 99.2% | ACHN renal 104% | CAKI-1 renal 98.6% | A498 renal 120% | CCRF-CEM leukemia 97.5% | MOLT-4 leukemia 109%

Cc1ccc(N)cc1S(=O)(=O)O
inactive: HCT-15 colon 107% and 113% | HT29 colon 95.3% and 124% | SNB-75 CNS 97.3% | SNB-19 CNS 107% and 108% | U251 CNS 106% and 103% | PC-3 prostate 98.9% | SK-MEL-5 melanoma 112% and 109% | UACC-62 melanoma 105% and 108% | LOX IMVI melanoma 105% and 109% | SK-MEL-28 melanoma 109% and 113% | SK-MEL-2 melanoma 120% | EKVX NSCLC 109% and 105% | SN12C renal 103% and 106% | UO-31 renal 84.4% and 91.5% | TK-10 renal 75% and 135% | ACHN renal 101% and 118% | CAKI-1 renal 96.8% and 106% | A498 renal 113% | CCRF-CEM leukemia 60.6% and 109% | MOLT-4 leukemia 94.4%

OCCCc1ccccc1
inactive: HCT-15 colon 100% | HT29 colon 94.9% | SNB-75 CNS 88.7% | SNB-19 CNS 99.3% | U251 CNS 95.6% | PC-3 prostate 100% | SK-MEL-5 melanoma 103% | UACC-62 melanoma 96.2% | LOX IMVI melanoma 107% | SK-MEL-28 melanoma 108% | SK-MEL-2 melanoma 106% | EKVX NSCLC 110% | SN12C renal 96.5% | UO-31 renal 72.6% | TK-10 renal 108% | ACHN renal 106% | CAKI-1 renal 104% | A498 renal 110% | CCRF-CEM leukemia 108% | MOLT-4 leukemia 111%

COC(=O)c1cc(C(=O)OC)cc([N+](=O)[O-])c1
inactive: HCT-15 colon 105% | HT29 colon 111% | SNB-75 CNS 72.5% | SNB-19 CNS 118% | U251 CNS 94.4% | PC-3 prostate 98.7% | SK-MEL-5 melanoma 109% | UACC-62 melanoma 102% | LOX IMVI melanoma 104% | SK-MEL-28 melanoma 108% | SK-MEL-2 melanoma 109% | EKVX NSCLC 105% | SN12C renal 111% | UO-31 renal 83.6% | TK-10 renal 110% | ACHN renal 106% | CAKI-1 renal 109% | A498 renal 93.8% | CCRF-CEM leukemia 102% | MOLT-4 leukemia 71%

NNc1ncnc2cccc(Cl)c12
inactive: HCT-15 colon 97.8% | HT29 colon 95% | SNB-75 CNS 101% | SNB-19 CNS 103% | U251 CNS 95.4% | PC-3 prostate 93.3% | SK-MEL-5 melanoma 91% | UACC-62 melanoma 92% | LOX IMVI melanoma 94.6% | SK-MEL-28 melanoma 103% | SK-MEL-2 melanoma 95.3% | EKVX NSCLC 90.8% | SN12C renal 87.6% | UO-31 renal 89.1% | TK-10 renal 99.9% | ACHN renal 96.4% | CAKI-1 renal 107% | A498 renal 108% | CCRF-CEM leukemia 102% | MOLT-4 leukemia 108%
